Assay outcomes (PubChem)
LMP1 NFkB inh – EBV LMP1-driven NF-kappaB luciferase reporter inhibitors, primary screen, cell-based, luminescence, single point; LMP1-induced NF-kappaB luciferase reporter cells; inhibition, % at 12.5 µM; actives 0.69% (n = 350,000); AID 504558, 2011; in the data active = inhibition above about 41%; inconclusive = no clear call, values can overlap the other calls;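 note: 0% = neutral control wells and 100% = reference inhibitor control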
PAX8 inh HTS – inhibitors of PAX8-driven TPO luciferase reporter, primary screen, RMG-I cells, single concentration | inhibition, % at 12.6 µM | SteadyGlo, 24 h | actives 1.2% (n = 360,000);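 active = mean replicate inhibition at least 60% with every replicate also reaching 60%; inconclusive = only one of the two criteria is met; inactive = mean below 60% and not all replicates reaching 60%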;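 note: luciferase light reporting Pax8 driven TPO promoter activity; plate controls were median of neutral control wells for no effect and mitoxantrone controls for full effect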
LGR2 inh – inhibitors of bursicon-induced LGR2 CRE-luciferase signal, primary screen, cell-based, HEK293, CRE-luciferase reporter, bursicon stimulation; Drosophila bursicon receptor LGR2 (rickets); bursicon-stimulated, 4 h; inhibition, % at 9.99 µM; actives 0.35% (n = 380,000); AID 720647, 2013;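 active = drop in luminescence signal, shown as inhibition above about 50% in the replicate tests, limit read from the data, passing the limit was not always enough; inconclusive = probably only some replicates passing the limit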;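 note: agonist challenge used bursicon conditioned medium at about half maximal strength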
TRPM1 prom inh – inhibitors of MITF-dependent TRPM1 promoter reporter, primary screen, cell-based, SK-MEL-5, single point, luciferase; SK-MEL-5 TRPM1 promoter luciferase, 24 h; inhibition, % at 12.5 µM; actives 0.83% (n = 330,000); AID 488899, 2010;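 active = mean inhibition across replicates of 60% or more, whatever share of single replicates reaches that level; inconclusive = some that reach 60%, reason not given; inactive = mean inhibition across replicates below 60%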
EWS-Fli block – EWS/Fli-driven NR0B1 reporter inhibitors, primary screen, A673 cells, NR0B1 luciferase, luminescence, MLPCN library; viability-normalised; inhibition, % at 12.6 µM; actives 0.67% (n = 350,000);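 active = mean inhibition of at least 50% after viability correction, with every replicate also passing that limit; inconclusive = mean reaches 50% but only one of two replicates passes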;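 note: firefly luciferase signal divided by Alamar Blue viability fluorescence both relative to DMSO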
Shn3 3UTR inh – reduction of Shn3 3'UTR firefly luciferase signal, primary screen, Schnurri-3 inhibitor project, cell-based, Clone20 osteoblasts, set 2. inhibition, % at 12.5 µM. actives 0.52% (n = 360,000). Clone20 osteoblast Shn3 3'UTR firefly luciferase, 24 h;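 active = mean inhibition of at least 75% with every replicate also reaching 75%; inconclusive = mean inhibition at least 75% but some replicate below; inactive = mean inhibition below 75%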;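 note: 0% = median of neutral control wells and 100% = pilot-screen positive control compound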
DNA binder FP – DNA binders by acridine orange displacement, dose response, counter-screen for EWS/Fli inhibitor project, biochemical, fluorescence polarization, cherry-pick. shares compounds with EWS-Fli block. salmon sperm DNA acridine orange fluorescence polarization. AC35, µM (top dose mostly 68 µM), for inactives: at the highest dose activity change, negative = DNA binding. actives 2% (n = 640). AID 720586, 2013;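 active = fitted curve reaches a 35% signal fall AC35 below twice the sample's top valid tested dose, actives reach about 48 µM in these data; inactive = the rest, including activity in the rising direction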;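 note: lower polarization ratio signals compound binding to DNA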
An asterisk follows results filed as active; ? = inconclusive; . = not tested or not shown. Only some compounds are listed: those with a hit (about 2.2% of all), similar ones and a draw of the others.

SMILES	LMP1 NFkB inh	PAX8 inh HTS	LGR2 inh	TRPM1 prom inh	EWS-Fli block	Shn3 3UTR inh	DNA binder FP
CN(C)c1ccc(/C=N/Nc2nc3ccccc3o2)cc1	24	-19	67*	9	68*	10	-7%
CC(C)(C)C(=O)Nc1ccc(N=Nc2ccccc2)cc1	-4	-37	72*	20	59*	39	-5%
C[C@@H]1CN([C@@H](C)CO)C(=O)c2cc(C3=CCCC3)cnc2O[C@H]1CN(C)Cc1ccccc1C(=O)O	.	-2	-2	.	0	.	.
COc1ccc2c3c([nH]c2c1)[C@H](CO)N(C)CC31CN(C(=O)NC(C)C)C1	.	.	-2	.	3	.	.
COc1cc2c(OC(C)=O)c3c(c(-c4ccc5c(c4)OCO5)c2cc1OC)C(=O)OC3	-75	.	.	.	65*	81	-11%
COCC(=O)N1C[C@@H](C)[C@H](OC)CN(C)C(=O)c2ccc(NC(=O)NC(C)C)cc2OC[C@H]1C	.	.	-7	.	-9	.	.
Cn1c(NC(=O)C[n+]2cc(-c3ccc(Cl)cc3)n3c2CCC3)cc(=O)n(C)c1=O	1	18	8	8	2	13	.
C#CCOCCOCCOCCNc1nc(N2CCN(C(=O)CCCCCCCCCCNC(=O)Cn3cc(C[C@@H](C)O)nn3)CC2)nc(N2CCN(C(=O)CCCCCCCCCCNC(=O)[C@@H](CCC(=O)O)n3cc(CCCCCN)nn3)CC2)n1	-28	-4	.	6	6	3	.
COCC#Cc1ccc([C@H]2[C@@H](CO)N3C(=O)CN(C(=O)c4ccncc4)C[C@@H]23)cc1	.	-14	-1	.	2	.	.
CCN(CC)C(=O)CN1C(=O)C(=O)c2ccccc21	-1	30	-5	0	54*	1	-9%
Cc1ccc(C(C)C)c(OCc2ccc(C(=O)N/N=C/c3ccc(O)cc3O)cc2)c1	17	?	.	.	63*	92*	13%
C[C@@H]1CN([C@H](C)CO)C(=O)c2cc(NC(=O)c3ccccc3)ccc2O[C@@H](C)CCCCO[C@H]1CN(C)C(=O)Nc1cccc2ccccc12	.	37	27	.	69*	.	-8%
Cc1noc(C)c1S(=O)(=O)N(C)C[C@@H]1Oc2ccc(NS(=O)(=O)c3ccc(Cl)cc3)cc2C(=O)N([C@@H](C)CO)C[C@@H]1C	.	.	6	.	2	.	.
CO[C@H]1CN(C)C(=O)c2ccc(NC(=O)C3CCC3)cc2OC[C@@H](C)N(Cc2ccc(F)cc2)C[C@H]1C	.	0	-7	.	-8	.	.
C[C@H](CO)N1C[C@H](C)[C@@H](CN(C)Cc2ccc(C(=O)O)cc2)OCCCC[C@H](C)Oc2ccc(NC(=O)Nc3ccccc3)cc2C1=O	.	-42	-11	.	-9	.	.
CC(=O)c1ccc(NC(=O)c2noc3c2CCC3)cc1	65*	46	64*	56	60*	40	-6%
C[C@H]1CN([C@@H](C)CO)C(=O)CCCn2nncc2CO[C@@H]1CN(C)C(=O)Nc1ccccc1	.	0	-2	.	-11	.	.
C[C@@H]1CN([C@@H](C)CO)C(=O)c2cccc(NC(=O)C3CCOCC3)c2O[C@@H]1CN(C)S(=O)(=O)c1ccc(Cl)cc1	.	-3	0	.	-2	.	.
CC(C)(C)OC(=O)NCCCCCc1cn([C@@H](CO)C(=O)NCCCCCCCCCCC(=O)N2CCN(C(=O)OC(C)(C)C)CC2)nn1	15	41	.	58	15	34	.
O=C(C[C@H]1C=C[C@H](NC(=O)c2ccccn2)[C@H](CO)O1)NCc1cc(F)cc(F)c1	.	-3	4	.	-9	.	.
C[C@H]1CN([C@@H](C)CO)C(=O)c2cccc(NS(=O)(=O)c3ccc(Cl)cc3)c2O[C@@H]1CN(C)Cc1ccc(-c2ccccc2)cc1	.	-21	5	.	8	.	.
C[C@@H]1CN([C@@H](C)CO)C(=O)Cc2cc(NC(=O)Cn3cnnn3)ccc2O[C@@H]1CN(C)Cc1ccc(Oc2ccccc2)cc1	.	15	5	.	70*	.	-2%
Cc1cc(-c2nc3ccccc3s2)ccc1N	2	15	54*	18	61*	-11	-11%
O=C(CCCN1C(=O)/C(=C/c2ccccc2Cl)SC1=S)NNC(=O)c1ccc(Cl)cc1Cl	38	21	16	48	72*	42	4%
CN(C)c1ccc(N=Nc2ccc(C(=O)O)cc2)cc1	36	56	-49	66*	65*	34	-3%
SMILES	LMP1 NFkB inh	PAX8 inh HTS	LGR2 inh	TRPM1 prom inh	EWS-Fli block	Shn3 3UTR inh	DNA binder FP
Cc1cccc(NC(=O)CN2CCN(C(=O)CNC(=O)c3ccc(-c4ccccc4)cc3)CC2)c1C	10	22	29	.	66*	64	13%
O=C(Nc1nc(-c2ccc(F)c(F)c2)cs1)c1ccc(OCC2CCCO2)cc1 (stereo unspecified)	33	14	7	27	74*	32	-6%
COc1cc(C2CC(=O)c3c(ccc4ccccc34)N2)ccc1O (stereo unspecified)	-15	18	9	7	.	-28	.
CCOC(=O)C1CCCCN1C(=O)CCc1c(C)nc2cc(-c3ccccc3)nn2c1C (stereo unspecified)	17	-30	-44	.	51*	15	-5%
CC1=CC(=O)C=C(C)C1=NOC(=O)/C=C\c1ccccc1	8	-18	-23	-5	9	-8	.
Nc1cc2c(cc1Br)[nH]c(=O)c1ccccc12	-109	6	.	93*	52*	83	-2%
CO[C@@H]1CN(C)C(=O)c2ccc(NC(=O)C3CCOCC3)cc2OC[C@H](C)N(Cc2nccs2)C[C@@H]1C	.	.	10	.	-4	.	.
O=C(Nc1cc(F)ccc1F)N[C@@H]1CC[C@H](CCn2cc(C3CCCC3)nn2)O[C@H]1CO	.	21	2	.	.	.	.
N/C(Cc1nc(-c2ccc(F)cc2)cs1)=N\O	1	-34	-20	-19	77*	-26	-6%
C[C@@H]1CN([C@H](C)CO)C(=O)c2cc(NS(=O)(=O)c3ccc(Cl)cc3)ccc2O[C@H]1CN(C)C(=O)Nc1cccc2ccccc12	.	15	8	.	8	.	.
COc1cc(NC(=O)c2ccc(N)nc2)cc(C(=O)Nc2cccc(C(F)(F)F)c2)c1	-15	29	-54	-35	-37	-12	.
N#CC1=C(N)Oc2cc(N)ccc2C1c1cccc(Br)c1 (stereo unspecified)	20	64*	-4	15	62*	-2	6%
CCCN1C(=O)/C(=C/c2nc3ccccc3c(=O)[nH]2)c2ccccc21	7	6	10	-8	84*	-13	-1%
C[C@@H]1CN([C@@H](C)CO)C(=O)c2cc(NC(=O)Nc3ccc(C(F)(F)F)cc3)ccc2O[C@@H](C)CCCCO[C@@H]1CN(C)S(=O)(=O)c1cccs1	.	-11	2	.	0	.	.
